Screening results (PubChem)
Most compounds without a hit are left out; they make up all but 2.7% or so of the library.
GLP-1R inv ag – GLP-1 receptor (human) inverse agonism | P43220 | hit rate 1.6% among 410,000 | HEK293 GLP-1R CRE-luciferase, luminescence, 24 h; GLP-1R form is constitutively active | AID 624417 | Potency, µM (top dose mostly 38.3 µM), inactives show at the top dose activity change, negative = inhibition, usual class: inhibitors; note: % is set by controls: 0 for no effect and ±100 for the full control effect; nearly all actives have a fitted effect of over 55% in size
Target sequence (P43220 whole entry, looked up): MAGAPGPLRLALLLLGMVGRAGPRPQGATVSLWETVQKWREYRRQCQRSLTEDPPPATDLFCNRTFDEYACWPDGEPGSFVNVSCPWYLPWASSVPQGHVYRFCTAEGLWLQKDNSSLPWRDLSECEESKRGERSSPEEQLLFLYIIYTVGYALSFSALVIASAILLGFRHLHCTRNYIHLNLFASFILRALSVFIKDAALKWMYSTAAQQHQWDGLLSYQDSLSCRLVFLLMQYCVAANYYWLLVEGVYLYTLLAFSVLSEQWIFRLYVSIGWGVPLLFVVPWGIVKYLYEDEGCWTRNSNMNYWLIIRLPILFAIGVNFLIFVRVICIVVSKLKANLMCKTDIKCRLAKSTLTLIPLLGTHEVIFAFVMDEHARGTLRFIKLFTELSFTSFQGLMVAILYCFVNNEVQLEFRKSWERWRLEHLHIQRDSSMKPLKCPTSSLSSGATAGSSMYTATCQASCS
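Cells are plated, allowed 12 hours at 37 deg C, then treated with compounds for 24 hr before luciferase detection reagent is added and luminescence is read after 12 min at room temperature. The HEK293 line carries constitutively active GLP-1R with a cAMP-responsive reporter.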
GLP-1R agonist – GLP-1 receptor (human) agonism | P43220 | HEK293 GLP-1R CRE-luciferase, luminescence, 4-6 h; cells express a hypersensitive GLP-1R form | hit rate 0.007% among 380,000 | AID 624172 | Potency, µM (top dose mostly 45.6 µM), for inactives: top-dose activation, most hits filed as activators; note: % of control where 0% means no effect
GLP1R cytotox – cytotoxicity counter-screen for GLP-1 receptor inverse agonists; HEK293 cAMP-luciferase reporter cells, luminescence, 24 h; Potency, µM (titrated, usually from 38.3 µM), inactives show at the top dose activity change, negative = inhibition, hits mostly inhibitors; hit rate 0.13% among 410,000; AID 624418;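 note: loss of luciferase light is scored as toxicity; % is set by controls: 0 for no effect and ±100 for the full control effect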
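Seeding density was 200 cells/uL; after overnight-length (12 h) culture, 23 nL compounds went on for 24 h at 37 °C. Readout used a luciferase detection reagent, luminescence taken after 12 min at room temperature.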
BRCA1 expr up – activators of BRCA1 expression; MCF7-BRCA1-FFLuc reporter, luminescence, 48 h; response scale: scaled: vehicle 0%, 10 µM genistein 100%; Potency, µM (series often up to 46.1 µM), without a hit: top-dose activation, usual class: activators; hit rate 1.1% among 380,000; AID 624202; note: nearly all actives have a fitted effect of over 80% in size
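MCF7-BRCA1-FFLuc cells, 2000/well in phenol-red-free MEM, attached 2 h then treated 48 h at 37 C. Luciferase luminescence read 15 min after reagent; normalized to genistein maximum activation (10microM) and DMSO, concentration-response fitted.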
Integrin act MD – activates integrin-mediated alleviation for muscular dystrophy | alpha7betagal myoblasts, beta-gal FDG fluorescence, 48 h | Potency, µM (doses to about 38.3 µM), inactives show top-dose activation, usual class: activators | hit rate 0.064% among 350,000 | AID 624291;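 note: 100% = response of the positive control SU9516; nearly all actives have a fitted effect of over 60% in size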
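Alpha7betagal+/- myoblasts (passage 13) were plated 16-24 hr, then exposed to compounds (1:260 dilution of DMSO stock) for 48 hours at 37C. After MPER lysis, β-galactosidase reporter activity was read as FDG fluorescence (ex 480/em 540) after 30 minutes.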
An asterisk follows results filed as active; ? = inconclusive; nt = not tested or not shown. Calls come from the whole dose curve; as a rule, active = well fitted curve in the direction sought with a large enough effect; inconclusive = small, poorly fitted or top-dose-only effect, or another doubt; inactive = no such curve, though single readings can be large; an effect the other way counts as inactive or inconclusive. Potency is the fitted concentration of half-maximal effect.

SMILES	GLP-1R inv ag	GLP-1R agonist	GLP1R cytotox	BRCA1 expr up	Integrin act MD
CCOc1ccc(NC(=O)Nc2ccon2)cc1	-7%	10%	-17%	10µM*	19%
Cc1cc(C)c(C(=O)CSc2nnc(N)s2)cc1C	4%	10%	-4%	56%	-35%
CCn1cc(C(=O)NCCCN2CCCC(C)C2)c(=O)c2cc(S(=O)(=O)N3CCc4ccccc4C3)ccc21 (configuration not stated)	10µM*	11%	-26%	-1%	-51%
O=S(=O)(NCCSc1ccccc1)c1ccc(F)cc1	10µM*	13%	19%	-11%	13%
Cc1ccc(COc2ccc(C)nc2[N+](=O)[O-])cc1	-8%	18%	-2%	4.5µM*	-14%
O=C(NNC(=O)c1cccc2ccccc12)c1ccc2c(c1)OCO2	31%	2%	-17%	?	34%
CCN(CC)S(=O)(=O)c1ccc2c(c1)N(CC(=O)NCCCN1CCN(c3ccc(OC)cc3)CC1)C(=O)CO2	-10%	nt	0%	nt	nt
CN(C)c1ccc(/C=C/c2ccnc3ccccc23)c(F)c1	nt	nt	nt	14%	nt
CSc1cccc(NC(=S)N2CCCN(Cc3cccc(Cl)c3)C2)c1	3.5µM*	7%	-12%	-49%	-62%
O=C(c1cccc(Cl)c1)N1c2ncnn2C2(CCCCC2)[C@@H]2CCCC[C@@H]21	?	nt	0%	nt	nt
CC[n+]1c(/C=C2\Sc3ccccc3N2C)ccc2cccc(C)c21	13µM*	-3%	?	-76%	-959%
CCc1ccc(CN(C(=O)c2ccc(OC)cc2)C2CCS(=O)(=O)C2)cc1 (configuration not stated)	-1%	nt	-3%	nt	nt
Cc1ccc(S(=O)(=O)Nc2ccc3c(c2)CCCN3C(=O)c2cccs2)cc1	?	nt	-4%	nt	nt
CCn1c(CN2CCC(C)CC2)nc2cc(NC(=O)c3cccc([N+](=O)[O-])c3)ccc21	-35%	nt	-1%	nt	nt
COc1ccc(NC(=O)c2cnn(-c3ccccc3)c2C)cc1OC	2%	1%	17%	4µM*	21%
Cc1ccc2[nH]cc(C(c3ccccc3)c3ccc(Cl)s3)c2c1 (configuration not stated)	10µM*	nt	-17%	nt	nt
O=C(c1ccccc1Br)N(Cc1ccccc1)c1ccccc1	8.9µM*	15%	3%	-36%	-18%
Cc1nc(/C(N)=N/OC(=O)c2ccccc2Cl)c(C(F)(F)F)o1	?	-4%	1%	11µM*	?
COCCNC(=S)N/N=C(\C)c1ccc(Cl)c(Cl)c1	?	24%	7%	5%	15%
CCN1CCN(c2ccc(S(=O)(=O)N3CCCCC3)cc2NC(=O)/C=C/c2ccc(OC(F)F)cc2)CC1	7.1µM*	-1%	?	-87%	-58%
CC(=Nc1ccccc1)c1sc2ccccc2c1O	?	-3%	123%	56%	24%
CCCNC(=O)c1cnn(-c2ccc(C)c(C)c2)c1C1CCN(C(=O)OC(C)(C)C)CC1	5%	nt	1%	nt	nt
COc1ccc(C2C=C(c3cccc(OC)c3)Nc3c(C(=O)Nc4ccccc4)cnn32)cc1 (configuration not stated)	?	nt	104%	nt	nt
O=[N+]([O-])c1ccc(-c2cnc(SCc3ccccc3Cl)[nH]2)cc1	10µM*	-7%	-7%	28%	-8%
CC(/C=C/c1ccccc1)=N\NC(=S)NC(C)C	?	-9%	?	-14%	8%
CCCCCCCCCCCCCCCCCC(=O)[O][Al]	nt	-4%	nt	nt	nt
O=C(/C=C/c1ccc(S(=O)(=O)N2CCOCC2)cc1)NCc1ccc(Cl)cc1	3.5µM*	12%	-1%	-43%	0%
CN(C)c1ccc(/C=C/c2sc3ccccc3[n+]2CCCCI)cc1	nt	nt	nt	-44%	nt
Cc1ccc(N=Cc2sc(O)c3ccccc23)c(C)c1	0%	6%	-13%	3.2µM*	19%
Cc1c(Cl)cccc1NC(=O)c1ccc2c(c1)nnn2C1CCCC1	?	nt	-21%	-34%	nt
